# Measurements reported in PubChem BioAssay (NCATS).
# Results filed as inconclusive are left out. Unmarked numbers belong to inactive results. Calls follow the shape of the dose curve; as a rule, active = well fitted cell-killing curve with a large enough effect; inconclusive = small, poorly fitted or top-dose-only effect, or effect the other way; inactive = flat fitted curve, though single readings scatter.
# Test system: CASKI
# Experiment: Primary qHTS to identify gynecologic anti-cancer compounds using libraries of approved drugs and bioactive compounds (AID 1345084); also: nearly all actives have a fitted effect of over 55% in size
# Settings: Gynecologic cancer cell panel viability, ATPlite luminescence, 48 h; series mostly up to 57.5 µM; activity change, negative = cytotoxicity: at the top concentration
# Outline: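 Five-point cytotoxicity, 48 h drug exposure at 37 C, 5% CO2, on cells seeded 16 h beforehand. ATP content read by ATPlite luminescence.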
# % is scaled to controls: 0 for no effect and ±100 for the full control effect.
row,SMILES,"activity change, negative = cytotoxicity"
1,O=C(CN1C(=O)C2(CCCC2)NCC1c1cc(F)cc(F)c1)Nc1ccc2c(c1)CC1(C2)C(=O)Nc2ncccc21 (stereo not drawn),15%
2,N[C@H]1Cc2ccccc2N(O)C1=O,9.99%
3,COc1cc(OC)cc(C(=O)Nc2ccc(Cl)c(-c3nc4ccc(N(C)C)cc4[nH]3)c2)c1,-1.96%
4,CCC(CC)C(=O)Nc1sc2c(c1C#N)CCC(C(C)(C)CC)C2 (stereo not drawn),-0.956%
5,CC1(C)CC2C(C1)C(C)(O)C13CC1(COC3=O)C2O (stereo not drawn),-7.37%
6,NC(=O)c1cccc(-c2cc(OC(=O)NC3CCCCC3)ccc2O)c1,1.9%
7,CC1=C(CCC(C)CC(=O)O)[C@@]2(C)CCCC(C)(C)C2CC1=O (stereo partly drawn),8.9% [at 38.5 µM]
8,Cc1c[nH]c2nccc(Oc3c(F)cc(Nc4cc(Cl)nc(N)n4)cc3F)c12,-11.1%
9,CCOC(=O)c1cc(C#N)c(N2CCC(C(=O)NS(=O)(=O)Cc3ccccc3)CC2)nc1C,15%
10,COc1cc(O)cc(C)c1C(=O)O[C@H]1[C@@H](OC(C)=O)[C@H](n2ccc(=O)[nH]c2=O)O[C@@H]1CO,10.8% [at 25.3 µM]
11,C=C[C@]1(C)C=C2CCC3C(C)(CCC[C@@]3(C)C(=O)O)C2CC1 (stereo partly drawn),-3.16% [at 38.5 µM]
12,C[C@@H]1O[C@@H](O[C@H]2[C@H](O)[C@@H](C(=O)O)O[C@@H](O[C@H]3CC[C@@]4(C)C(CC[C@]5(C)C4CC=C4C6CC(C)(C)CC[C@]6(C(=O)O)CC[C@]45C)C3(C)C)[C@@H]2O[C@@H]2OC[C@@H](O)[C@H](O)[C@H]2O)[C@H](O)[C@H](O)[C@H]1O (stereo partly drawn),-0.197% [at 11.6 µM]
13,CC(=O)OC/C=C(\C)C(CC1C(C)=C(OC(C)=O)C(=O)C2C(C)(C)C(O)CCC12C)OC(C)=O (stereo not drawn),15.7% [at 25.3 µM]
